# Source: PubChem (National Center for Advancing Translational Sciences (NCATS))
# BAZ2B block: inhibitors of human BAZ2B bromodomain | 360,000 compounds, 4.4% hits | AID 504333 | AlphaScreen BAZ2B-H3K14Ac peptide displacement | Potency, µM (highest dose often 114 µM), without a hit: top-dose activity change, negative = inhibition, actives largely listed as inhibitors; further: potency means the concentration at half of the fitted maximal effect; on the % scale 0 is the no-effect control and ±100 the full control effect; nearly all actives have a fitted effect of over 60% in size
#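 BAZ2B (50 nM) with biotin-H3(5-23)K14Ac peptide (50 nM) in PBS pH 7.4, 0.01% Tween-20, preformed 30 min, then compound 30 min at room temperature; top concentration 110uM. AlphaScreen streptavidin donor/nickel chelate acceptor beads (10 ug/mL final), 20 min dark, signal read.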
# Six1-Eya2 blk: blocks human Six1 binding to Eya2; activity change, % (concentration not given with the values); Q15475+O00167; 360,000 compounds, 0.56% hits; AlphaScreen GST-Six1/His-Eya2 binding, biochemical; active compounds read low; in the data active means activity change below about -65%; inconclusive means mostly about -30% to -63%; further: on the % scale 0 is the no-effect control and ±100 the full control effect
#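 GST-Six1 + His-Eya2 (5X stock: 250/500 nM); Tris pH 8.0, 300 mM NaCl, 0.05% BSA, 0.02% Tween 20; GSH donor/Ni acceptor beads; 1 h 37 °C dark; AlphaScreen readout.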
# JMJD2A Tudor: inhibitors of human JMJD2A Tudor domain; O75164; AlphaScreen JMJD2A-Tudor / H3K4me3 peptide binding; Potency, µM (titrated, usually from 114 µM), inactives show top-dose activity change, negative = inhibition, hits mostly inhibitors; 390,000 compounds, 4.4% hits; AID 504339; further: potency means the concentration at half of the fitted maximal effect; on the % scale 0 is the no-effect control and ±100 the full control effect; nearly all actives have a fitted effect of over 50% in size
# CtBP-E1A inh: inhibitors of CtBP/E1A interaction; AlphaScreen GST-E1A/His-CtBP binding, 1536-well; active compounds read low; activity change, % (concentration not given with the values); 340,000 compounds, 0.49% hits; in the data active means activity change below about -65%; inconclusive means mostly about -30% to -63%; further: on the % scale 0 is the no-effect control and ±100 the full control effect
#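 AlphaScreen with 125 nM GST-E1A and 125 nM His-CtBP (5X stocks) in Tris pH 8.0, 300 mM NaCl, BSA, Tween 20, TCEP. Compounds preincubated 2 h at 37 deg C, then glutathione donor/nickel acceptor beads added for 1 h at 37 deg C in dark.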
# TDP1 block: blocks human tyrosyl-DNA phosphodiesterase 1; Q9NUW8; recombinant TDP1, AlphaScreen DNA substrate cleavage; Potency, µM (series often up to 130 µM), inactives show top-dose activity change, negative = inhibition, actives largely listed as inhibitors; 350,000 compounds, 0.28% hits; further: potency means the concentration at half of the fitted maximal effect; on the % scale 0 is the no-effect control and ±100 the full control effect; nearly all actives have a fitted effect of over 40% in size
#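 Compounds were preincubated with Tdp1 (1 nM final) for 15 min at room temperature before substrate (15 nM final) started a 5 min reaction; beads (10 ug/ml final) were then added for 10 min before AlphaScreen detection.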
# HP1b chromo inh: inhibitors of HP1-beta chromodomain binding to methylated histone tails; P83916; 390,000 compounds, 0.56% hits; Potency, µM (series often up to 114 µM), for inactives: at the top dose activity change, negative = inhibition, most hits filed as inhibitors; AlphaScreen HP1-beta / biotin-H3K9me3 peptide binding; further: potency means the concentration at half of the fitted maximal effect; nearly all actives have a fitted effect of over 70% in size
#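 HP1-beta protein (50 nM final) preincubated 30 min at room temperature with biotinylated H3(1-18)K9me3 peptide (50 nM) in PBS pH 7.4, 0.01% Tween-20, then compound added for 30 min. AlphaScreen streptavidin donor/nickel chelate acceptor beads (10 ug/mL final), 30 min dark, luminescence read.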
# Starred values were filed as active, the others as inactive; u = inconclusive; x = no result shown; [ ] = remark or other dose. The list is not random: actives were taken first. Their share in the collection is about 5.3%. Unless noted, the call rests on the fitted dose curve; in most records, active means well fitted inhibition curve with a large enough effect; inconclusive means small, poorly fitted or top-dose-only effect; inactive means no such curve, though single readings can be large or run the other way.
SMILES,BAZ2B block,Six1-Eya2 blk,JMJD2A Tudor,CtBP-E1A inh,TDP1 block,HP1b chromo inh
Cc1ccc(CNC(=O)CCCCCn2c(=O)c3sccc3n(CC(=O)C(C)(C)C)c2=O)cc1,2.1%,x,0.3%,x,0.0%,51.0%
CCOCCCNS(=O)(=O)c1ccc(NC(=O)c2ccc(OC)c([N+](=O)[O-])c2)cc1,0.2%,-2.1,11.2µM*,7.0,-4.9%,-14.8%
C#CCOCCOCCOCCNc1nc(N2CCN(C(=O)C([C@@H](C)O)n3cc([C@@H](N)CCCCN)nn3)CC2)nc(N2CCN(C(=O)C([C@@H](C)O)n3cc([C@@H](N)CCCCN)nn3)CC2)n1 (stereo partly drawn),x,-20.5,50.1µM*,-9.4,0.4%,27.4%
O=[N+]([O-])c1cc(/C=N/n2c(-c3cccnc3)n[nH]c2=S)ccc1Cl,u,-19.2,39.8µM*,-1.8,2.7%,-7.6%
Cc1cc(C)c(OCCOCCN2CCCC2)c(C)c1,x,0.5,u,-8.5,x,u
O=[N+]([O-])c1ccc(C=NNc2ccccc2)cc1,x,u,25.1µM*,u,x,u
COc1cc(C=C(c2nc3ccccc3s2)c2nc3ccccc3s2)cc(OC)c1O,22.4µM*,1.7,56.2µM*,17.4,8.0%,u
Cc1nc(-c2ccccc2)sc1CCNC(=O)C(=O)Nc1ccc2c(c1)OCO2,-0.9%,x,2.9%,x,7.7%,23.6%[57 µM]
O=C(CN1CCN(S(=O)(=O)N2CCOCC2)CC1)Nc1ccc(Cl)c(Cl)c1,2.5%,-5.1,-3.5%,4.1,-2.1%,25.7%
CCc1ccccc1NC(=O)C(CCSC)NS(=O)(=O)c1ccc2c(c1)oc(=O)n2C (stereo not drawn),-4.2%,x,-21.5%,x,3.8%,30.8%
O=C(O)C1=C[C@@H](c2ccccc2)C[C@@H](OCCCCO)O1,x,3.1,-21.5%,4.1,x,18.8%
CCOc1[nH]c(/N=C/c2ccc(OC)cc2)c(C#N)c1C#N,x,x,25.1µM*,x,1.5%,u
N#Cc1cc(-c2ccccc2)nn1-c1ccccc1,u,19.5,8.91µM*,23.6,x,25.1µM*
O=C(COC(=O)c1ccc(S(=O)(=O)NCc2ccco2)cc1)NCc1ccc(F)cc1,-2.2%,-0.2,-16.7%,0.7,-10.0%,32.7%
N#Cc1c(-c2ccncc2)c2c([nH]c1=S)CCCC2,u,2.4,2.24µM*,4.8,5.9%,-29.5%
CCc1ccc(/C(C)=N/NC(=O)CNC(=O)/C=C/c2ccccc2OC)cc1,5.0%,2.3,-9.3%,-15.0,8.9%,2.4%
CC(C)Oc1ccc(OCCNC2CCCC2)cc1,u,-0.7,3.55µM*,1.2,2.6%,u
CCOc1ccccc1C(=O)Nc1cc2c(cc1N1CCOCC1)n(C)c(=O)n2C,u,x,-21.6%,x,5.0%,-10.5%
CCCCC/C=C\C/C=C\CCCCCCCC(=O)NC(C)C(=O)O (stereo not drawn),x,x,x,x,5.6%,x
